The values below come from the supplement of paper PMC6089552.

This assay deals with A673/TR/shEF. As to the kind of experiment: cell viability (LOESS-normalised, relative to median of negative controls) (log2 ratio); higher = more viable cells (less compound effect), active = hit call of the paper (over 3 MAD below the median). The note with it: treatment time: 72 h. Put shortly: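 For three days, A673/TR/shEF Ewing sarcoma cells in 384-well plates (1,500 per well) were treated with library compounds at two or more concentrations or with DMSO controls, after doxycycline had been added or withheld 24 h beforehand to induce EWS-FLI1 shRNA knockdown. Viability was read by CellTiter-Glo luminescence on an Envision reader. The data were LOESS-corrected per plate, divided by the median of negative controls and log2-transformed.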

Where [1] appears, read: 0.25 µM, library screen: screen1, EWS-FLI1 expression: high (no doxycycline).
The mark [2] stands for this setting: 0.25 µM, library screen: screen1, EWS-FLI1 expression: low (doxycycline-induced shRNA knockdown).
Setting [3] is: 0.25 µM, library screen: screen2, EWS-FLI1 expression: high (no doxycycline).
The mark [4] stands for this setting: 0.25 µM, library screen: screen2, EWS-FLI1 expression: low (doxycycline-induced shRNA knockdown).
The mark [5] stands for this setting: 2.5 µM, library screen: screen1, EWS-FLI1 expression: high (no doxycycline).
[6] abbreviates: 2.5 µM, library screen: screen1, EWS-FLI1 expression: low (doxycycline-induced shRNA knockdown).
Where [7] appears, read: 2.5 µM, library screen: screen2, EWS-FLI1 expression: high (no doxycycline).
[8] abbreviates: 2.5 µM, library screen: screen2, EWS-FLI1 expression: low (doxycycline-induced shRNA knockdown).

Among all 3,200 compounds or so, about 300 (9.4%) showed activity. The sample holds actives, similar compounds and a random draw of the others, so the mix is not that of the screen. Values without a mark were called inactive.

Consider `CN(C)CCCN1c2ccccc2Sc2ccc(C(F)(F)F)cc21`, for which the “cell viability (log2)” value under setting [1] is 0.067; the “cell viability (log2)” value under setting [2] was 0.0785; the “cell viability (log2)” value under setting [3] was 0.0818; the “cell viability (log2)” value under setting [4] is 0.0662; the “cell viability (log2)” value under setting [5] was 0.0754; the “cell viability (log2)” value under setting [6] is 0.158. Further, the “cell viability (log2)” value was 0.181 under setting [7] and 0.0843 under setting [8].

As for `CN(C)CCCN1c2ccccc2Sc2ccc(Cl)cc21`, the “cell viability (log2)” value (0.103 µM, library screen: screen3, EWS-FLI1 expression: high (no doxycycline)) was 0.0728; the “cell viability (log2)” value (0.103 µM, library screen: screen3, EWS-FLI1 expression: low (doxycycline-induced shRNA knockdown)) was 0.128; the “cell viability (log2)” value under setting [1] is 0.1; the “cell viability (log2)” value under setting [2] was 0.155; the “cell viability (log2)” value under setting [3] is 0.141; the “cell viability (log2)” value under setting [4] was 0.1. The “cell viability (log2)” value was 0.122 (0.308 µM, library screen: screen3, EWS-FLI1 expression: high (no doxycycline)); 0.0127 (0.308 µM, library screen: screen3, EWS-FLI1 expression: low (doxycycline-induced shRNA knockdown)); 0.0627 (0.926 µM, library screen: screen3, EWS-FLI1 expression: high (no doxycycline)); 0.015 (0.926 µM, library screen: screen3, EWS-FLI1 expression: low (doxycycline-induced shRNA knockdown)); 0.206 under setting [5]; 0.191 under setting [6]. Besides, the “cell viability (log2)” value was 0.129 under setting [7]; 0.0664 under setting [8]; -0.0176 (2.8 µM, library screen: screen3, EWS-FLI1 expression: high (no doxycycline)); 0.0383 (2.8 µM, library screen: screen3, EWS-FLI1 expression: low (doxycycline-induced shRNA knockdown)); 0.101 (8.3 µM, library screen: screen3, EWS-FLI1 expression: high (no doxycycline)); 0.0471 (8.3 µM, library screen: screen3, EWS-FLI1 expression: low (doxycycline-induced shRNA knockdown)). Besides, the “cell viability (log2)” value runs as follows: (25 µM, library screen: screen3, EWS-FLI1 expression: high (no doxycycline)) -0.0174; (25 µM, library screen: screen3, EWS-FLI1 expression: low (doxycycline-induced shRNA knockdown)) 0.0242.

Take `CN(C)CCCN1c2ccccc2Sc2ccccc21`: the “cell viability (log2)” value runs as follows: under setting [1], 0.0889; under setting [2], 0.0795; under setting [3], 0.0137; under setting [4], -0.394; under setting [5], 0.107; under setting [6], 0.224. Also, the “cell viability (log2)” value under setting [7] was -1.62 (active) and the “cell viability (log2)” value under setting [8] was -0.801 (active).

As for `CC(=O)Oc1cc(-c2coc3cc(OC(C)=O)c(OC(C)=O)c(OC(C)=O)c3c2=O)cc(OC(C)=O)c1OC(C)=O`, the “cell viability (log2)” value runs as follows: under setting [1], 0.0397; under setting [2], -0.0292; under setting [5], 0.0912; under setting [6], -0.0545.

As to `CC1(C)C=Cc2c(c3c(c4c(=O)c(-c5ccc(O)cc5)coc24)OC(C)(C)CC3)O1`, the “cell viability (log2)” value is 0.057 under setting [1], 0.068 under setting [2], 0.105 under setting [5] and 0.116 under setting [6].

Consider `C/C(=C\c1ccc(C(=O)O)cc1)c1ccc2c(c1)C(C)(C)CCC2(C)C`, for which the “cell viability (log2)” value by setting is: under setting [3], 0.00709; under setting [4], 0.0496; under setting [7], 0.0275; under setting [8], 0.0889.

On to `O=C(O)c1ccc2c(c1)OCO2`, for which the “cell viability (log2)” value reads like this: under setting [1], 0.146; under setting [2], 0.102; under setting [5], 0.137; under setting [6], 0.0963.

Consider `NC1(C(=O)O)CCc2cc(C(=O)O)ccc21` (stereo not given), for which the “cell viability (log2)” value under setting [3] is -0.364 (active), the “cell viability (log2)” value under setting [4] was 0.0469, the “cell viability (log2)” value under setting [7] was 0.0221 and the “cell viability (log2)” value under setting [8] was 0.107.

In the case of `C=C(C)Cn1c(COc2ccc(Cl)cc2Cl)n[nH]c1=S`, the “cell viability (log2)” value under setting [1] is 0.0645, the “cell viability (log2)” value under setting [2] was -0.015, the “cell viability (log2)” value under setting [5] is 0.0851 and the “cell viability (log2)” value under setting [6] is -0.014.

On to `CC(C)CC(NP(=O)(O)O[C@@H]1O[C@@H](C)[C@H](O)[C@@H](O)[C@H]1O)C(=O)NC(Cc1c[nH]c2ccccc12)C(=O)O` (stereo not given in full), for which the “cell viability (log2)” value is 0.0833 under setting [3], 0.00183 under setting [4], 0.149 under setting [7] and -0.00437 under setting [8].

Consider `COc1cc(CN2CCN(Cc3ccccc3F)CC2)cc(OC)c1OC`, for which the “cell viability (log2)” value is 0.0928 under setting [1], 0.0533 under setting [2], 0.0786 under setting [5] and 0.127 under setting [6].

As to `OC[C@H]1N[C@H](CO)[C@@H](O)[C@@H]1O`, the “cell viability (log2)” value by setting is: under setting [3], 0.176; under setting [4], 0.0684; under setting [7], 0.108; under setting [8], 0.0354.

Turning to `Cc1ccc(C(C)C)c(O)c1C(=O)O`, the “cell viability (log2)” value reads like this: under setting [1], 0.112; under setting [2], 0.00973; under setting [5], 0.164; under setting [6], 0.0715.

With `CC(C)C[C@@H]1NC(=O)[C@H](CCCN)NC(=O)[C@H](C(C)C)NC(=O)[C@@H]2CCCN2C(=O)[C@@H](Cc2ccccc2)NC(=O)[C@H](CC(C)C)NC(=O)[C@H](CCCN)NC(=O)[C@H](C(C)C)NC(=O)[C@@H]2CCCN2C(=O)[C@@H](Cc2ccccc2)NC1=O`, the “cell viability (log2)” value by setting is: under setting [1], -1.96 (active); under setting [2], -0.176 (active); under setting [5], -3.79 (active); under setting [6], -0.0354.

Consider `CC(C)[C@@H]1NC(=O)[C@H](CCCCN)NC(=O)[C@@H](Cc2c[nH]c3ccccc23)NC(=O)[C@H](Cc2ccc(O)cc2)NC(=O)[C@H](C)N(C)C(=O)[C@H](Cc2ccccc2)NC1=O`, for which the “cell viability (log2)” value was 0.191 under setting [3], 0.085 under setting [4], 0.149 under setting [7] and 0.111 under setting [8].

As to `CC(C)C[C@@H]1NC(=O)[C@H](CCCN)NC(=O)[C@H](C(C)C)NC(=O)[C@H](Cc2ccc(O)cc2)N[C@@H](CCC(=O)O)C(=O)N[C@@H](CC(N)=O)C(=O)[C@@H](Cc2ccccc2)NC(=O)[C@H](Cc2ccccc2)NC(=O)[C@@H]2CCCN2C(=O)[C@@H](Cc2ccccc2)NC1=O`, the “cell viability (log2)” value under setting [1] was -0.767 (active), the “cell viability (log2)” value under setting [2] is -0.0111, the “cell viability (log2)” value under setting [5] is -2.84 (active) and the “cell viability (log2)” value under setting [6] is -2.45 (active).

Consider `CCC(C)C(N)C1=NC(C(=O)N[C@@H](CC(C)C)C(=O)N[C@H](CCC(=O)O)C(=O)N[C@H](C(=O)N[C@H]2CCCCNC(=O)[C@H](CC(N)=O)NC(=O)[C@@H](CC(=O)O)NC(=O)[C@H](Cc3cnc[nH]3)NC(=O)[C@@H](Cc3ccccc3)NC(=O)[C@H]([C@@H](C)CC)NC(=O)[C@@H](CCCN)NC2=O)[C@@H](C)CC)CS1` (stereo not given in full), for which the “cell viability (log2)” value under setting [1] was 0.0992, the “cell viability (log2)” value under setting [2] is -0.0505, the “cell viability (log2)” value under setting [5] was 0.131 and the “cell viability (log2)” value under setting [6] is 0.0875.

`CC1=CCCC(=O)C2CC(C)(C)C2CC1` (stereo not given): the “cell viability (log2)” value under setting [1] is 0.0664, the “cell viability (log2)” value under setting [2] is 0.0572, the “cell viability (log2)” value under setting [5] was 0.102 and the “cell viability (log2)” value under setting [6] was 0.0635.

With `CC(=O)O[C@H]1C[C@@]2(C)[C@H](c3ccoc3)OC(=O)[C@H]3O[C@]32[C@@]2(C)C1[C@]1(C)C(C[C@H]2OC(C)=O)C(C)(C)[C@H](OC(C)=O)C[C@@H]1OC(C)=O` (stereo not given in full), the “cell viability (log2)” value was -0.00983 under setting [1], 0.0592 under setting [2], 0.0456 under setting [5] and 0.0721 under setting [6].
